PubChem BioAssay (EPA / NIEHS)
Records with an inconclusive call do not appear. Calls of active or inactive are those of the source. Rule for the calls, unless noted: active = hit-call score of the fitted dose curve at least 0.9, where 1 is the maximum; inactive = score below 0.9.

What was measured:
[1] = ATG_TCF_b_cat_CIS: Attagene CIS-FACTORIAL HepG2 Assay for human T-Cell-Factor with beta-catenin (TCF/b-cat) (AID 2282965); conditions: HepG2 TCF/beta-catenin cis-reporter transcription, actives raise or lower the signal
Procedure, shortened: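 HepG2, transient MRTU transfection, cis-element-driven reporters (endogenous TFs). 24 h compound exposure. Readout: reporter mRNA by RT-PCR + 6-FAM primer extension, HpaI digest, capillary electrophoresis. Gain/loss fit vs DMSO baseline.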

[2] = ATG_TAL_CIS: Attagene CIS-FACTORIAL HepG2 Assay for human TAL Basal Promoter (AID 2282966); conditions: HepG2 Attagene cis-factorial TAL promoter reporter; actives raise or lower the signal;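 note: background control endpoint measuring basal TAL promoter reporter mRNA not a specific factor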
Procedure, shortened: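 Basal-promoter background-control endpoint from a multiplexed HepG2 reporter panel. Cells were exposed 24 h, then reporter mRNA was read by RT-PCR/CE fluorescence and fitted in both directions relative to DMSO.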

[3] = ATG_TGFb_CIS: Attagene CIS-FACTORIAL HepG2 Assay for human Transforming Growth Factor (TGF) (AID 2282967); conditions: HepG2 Attagene CIS TGFb reporter, mRNA transcription; actives raise or lower the signal
Procedure, shortened: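 Bidirectional fitting relative to DMSO gave the endpoint. Underlying data: reporter mRNA from HepG2 cells carrying transiently transfected cis-regulated reporter constructs, harvested 24 h after dosing and analyzed by RT-PCR and capillary electrophoresis.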

[4] = ATG_VDRE_CIS: Attagene CIS-FACTORIAL HepG2 Assay for human Vitamin D Receptor Element (VDRE) (AID 2282968); conditions: HepG2 VDRE cis-reporter transcription, actives raise or lower the signal
Procedure, shortened: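 Compounds were applied for 24 h to HepG2 cells transfected with promoter-regulated reporter units. Total RNA was reverse-transcribed, and reporter amplicons were fluorescently labelled and sized by capillary electrophoresis.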

[5] = target: Estrogen receptor (Homo sapiens) (UniProt P03372); test: ATG_ERa_TRANS: Attagene TRANS-FACTORIAL HepG2 Assay for human Estrogen Receptor alpha (ERa) (AID 2282970; active = hit-call score of the fitted dose curve at least 0.9, where 1 is the maximum); conditions: HepG2 Attagene TRANS ERa GAL4 reporter, mRNA
Procedure, shortened: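 Gal4-fusion ERa transactivation, measured as reporter transcript level in transiently transfected HepG2 cells. Exposure 24 h; RT-PCR plus capillary electrophoresis with fluorescence detection.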

[6] = target: Steroid hormone receptor ERR1 (Homo sapiens) (UniProt P11474); test: ATG_ERRa_TRANS: Attagene TRANS-FACTORIAL HepG2 Assay for human Estrogen-Related Receptor alpha (ERRa) (AID 2282971; active = hit-call score of the fitted dose curve at least 0.9, where 1 is the maximum); conditions: HepG2 Attagene TRANS reporter, ERRa transactivation
Procedure, shortened: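 HepG2 cells transiently transfected with GAL4-UAS reporter units and chimeric NR-Gal4 constructs; after 24 hour compound incubation, reporter mRNA quantified by RT-PCR, fluorescent labelling and capillary electrophoresis, gain of signal versus DMSO.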

[7] = target: X-box-binding protein 1 (Homo sapiens) (UniProt P17861); test: ATG_Xbp1_CIS: Attagene CIS-FACTORIAL HepG2 Assay for human X-box Binding Protein 1 (XBP1) (AID 2282972); conditions: HepG2 XBP1 cis-element reporter, Attagene multiplex; actives raise or lower the signal
Procedure, shortened: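 Human hepatoma HepG2, cis-element reporter system, 24 h treatment; mRNA quantified by RT-PCR/CE fluorescence; fit relative to DMSO.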

[8] = ATG_M_19_TRANS: Attagene TRANS-FACTORIAL HepG2 Assay for M19 Transcription Factor (Internal Marker) (AID 2282974; active = hit-call score of the fitted dose curve at least 0.9, where 1 is the maximum); conditions: HepG2 Attagene TRANS-FACTORIAL M19 internal marker reporter
Procedure, shortened: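 Using RT-PCR and capillary electrophoresis, reporter mRNA from transiently transfected human HepG2 cells was quantified following 24 h exposure; activity was fitted in the positive direction against DMSO.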

[9] = target: Glucocorticoid receptor (Homo sapiens) (UniProt P04150); test: ATG_GR_TRANS: Attagene TRANS-FACTORIAL HepG2 Assay for human Glucocorticoid Receptor (GR) (AID 2282978; active = hit-call score of the fitted dose curve at least 0.9, where 1 is the maximum;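 note: activators score as hits since higher reporter transcript over DMSO is fitted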); conditions: HepG2 Attagene TRANS GR reporter, mRNA transcription
Procedure, shortened: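 Exogenous NR-GAL4 fusion activity was assessed through induced GAL4-UAS reporter transcripts in transfected human HepG2 cells, quantified after 24 h by RT-PCR and fluorescent capillary electrophoresis with DMSO as baseline.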

[10] = target: Hepatocyte nuclear factor 4-alpha (Homo sapiens) (UniProt P41235); test: ATG_HNF4a_TRANS: Attagene TRANS-FACTORIAL HepG2 Assay for human Hepatocyte Nuclear Factor 4 alpha (HNF4a) (AID 2282982; active = hit-call score of the fitted dose curve at least 0.9, where 1 is the maximum); conditions: HepG2 HNF4a transactivation reporter, mRNA readout
Procedure, shortened: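 Endpoint reflects transcriptional activation of a GAL4-UAS reporter by an HNF4a-GAL4 chimera in transfected HepG2 cells, 24 h post-dosing. Fluorescence from RT-PCR products separated by capillary electrophoresis; DMSO baseline.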

[11] = ATG_M_32_TRANS: Attagene TRANS-FACTORIAL HepG2 Assay for M32 Transcription Factor (Internal Marker) (AID 2282984; active = hit-call score of the fitted dose curve at least 0.9, where 1 is the maximum); conditions: HepG2 Attagene TRANS M32 internal marker reporter
Procedure, shortened: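 Internal-marker readout from a multiplexed transcription reporter panel. HepG2 cells were transfected with GAL4-UAS reporter units, treated 24 hours, and reporter transcript levels determined by fluorescence after RT-PCR and capillary separation.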

[12] = target: Transcriptional activator Myb (Homo sapiens) (UniProt P10242); test: ATG_Myb_CIS: Attagene CIS-FACTORIAL HepG2 Assay for human Myeloblastosis (Myb) Proto-Oncogene Transcription Factor (AID 2282986); conditions: HepG2 Attagene CIS-FACTORIAL Myb reporter transcription; actives raise or lower the signal
Procedure, shortened: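 In this HepG2 transient-transfection format, cis-regulated reporter mRNA is quantified 24 h post-dosing by RT-PCR with capillary electrophoresis, fitted bidirectionally to DMSO baseline.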

[13] = target: Estrogen-related receptor gamma (Homo sapiens) (UniProt P62508); test: ATG_ERRg_TRANS: Attagene TRANS-FACTORIAL HepG2 Assay for human Estrogen-Related Receptor gamma (ERRg) (AID 2282977; active = hit-call score of the fitted dose curve at least 0.9, where 1 is the maximum;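 note: hits increase reporter signal over DMSO so potencies reflect activators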); conditions: HepG2 Attagene TRANS reporter, ERRg transactivation
Procedure, shortened: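 Induction of reporter transcripts through a chimeric NR-Gal4 protein is quantified in transfected human HepG2 liver cells after 24 h chemical exposure, using RT-PCR with capillary electrophoresis detection and DMSO as baseline.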

[14] = target: Oxysterols receptor LXR-beta (Homo sapiens) (UniProt P55055); test: ATG_LXRb_TRANS: Attagene TRANS-FACTORIAL HepG2 Assay for human Liver X Receptor beta (LXRb) (AID 2282981; active = hit-call score of the fitted dose curve at least 0.9, where 1 is the maximum); conditions: HepG2 Attagene TRANS GAL4-LXRb reporter, mRNA
Procedure, shortened: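 Multiplexed reporter assay, HepG2, 24 h dosing. Fluorescence of labelled RT-PCR products after capillary electrophoresis gives transcript level; positive fitting direction relative to DMSO.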

[15] = ATG_M_06_TRANS: Attagene TRANS-FACTORIAL HepG2 Assay for M06 Transcription Factor (Internal Marker) (AID 2282983; active = hit-call score of the fitted dose curve at least 0.9, where 1 is the maximum); conditions: HepG2 Attagene TRANS M06 internal marker reporter
Procedure, shortened: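 mRNA levels of a reporter transcript, quantified as FAM fluorescence on capillary electrophoresis, served as readout. HepG2 cells expressing exogenous GAL4-chimera reporter constructs were exposed for 24 h. Gain of signal over DMSO was evaluated.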

[16] = target: Nuclear receptor subfamily 1 group I member 3 (Homo sapiens) (UniProt Q14994); test: ATG_CAR_TRANS: Attagene TRANS-FACTORIAL HepG2 Assay for human Constitutive Androstane Receptor (CAR) (AID 2282969; active = hit-call score of the fitted dose curve at least 0.9, where 1 is the maximum;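 note: activators raise reporter mRNA above DMSO so AC50 marks induction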); conditions: HepG2 Attagene TRANS-FACTORIAL CAR reporter
Procedure, shortened: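 Transiently transfected HepG2, multiplex TRANS reporters (CAR-Gal4 chimera driving GAL4-UAS reporter). 24 h dosing. Readout: reporter transcript by RT-PCR + capillary electrophoresis, fluorescence intensity; positive direction vs DMSO.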

[17] = ATG_GAL4_TRANS: Attagene TRANS-FACTORIAL HepG2 Assay for GAL4 (Internal Marker) (AID 2282976; active = hit-call score of the fitted dose curve at least 0.9, where 1 is the maximum); conditions: HepG2 Attagene TRANS GAL4 internal marker reporter
Procedure, shortened: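 Background-control readout: GAL4-UAS reporter transcript in transiently transfected HepG2 cells after 24 h compound exposure. Measured by RT-PCR, 6-FAM primer extension, HpaI digest and capillary electrophoresis; gain-of-signal fit versus DMSO.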

[18] = target: Nuclear receptor subfamily 4 group A member 2 (Homo sapiens) (UniProt P43354); test: ATG_NURR1_TRANS: Attagene TRANS-FACTORIAL HepG2 Assay for human Nuclear Receptor Related Protein 1 (NURR1) (AID 2282985; active = hit-call score of the fitted dose curve at least 0.9, where 1 is the maximum); conditions: HepG2 Attagene TRANS reporter, mRNA readout
Procedure, shortened: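 Endpoint: reporter mRNA increase relative to DMSO. HepG2 cells transfected with reporter units, treated 24 h; RNA processed by RT-PCR, labelling, HpaI digestion and capillary electrophoresis.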

[19] = target: Oxysterols receptor LXR-alpha (Homo sapiens) (UniProt Q13133); test: ATG_LXRa_TRANS: Attagene TRANS-FACTORIAL HepG2 Assay for human Liver X Receptor alpha (LXRa) (AID 2282980; active = hit-call score of the fitted dose curve at least 0.9, where 1 is the maximum); conditions: HepG2 Attagene TRANS reporter, LXRa transactivation
Procedure, shortened: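 HepG2 cells transiently transfected with GAL4-UAS reporter units for chimeric NR-Gal4 proteins, exposed to chemicals for 24 h. Reporter mRNA quantified by RT-PCR and capillary electrophoresis; gain of signal fitted relative to DMSO.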

[20] = target: Bile acid receptor (Homo sapiens) (UniProt Q96RI1); test: ATG_FXR_TRANS: Attagene TRANS-FACTORIAL HepG2 Assay for Farnesoid X Receptor (FXR) (AID 2282979; active = hit-call score of the fitted dose curve at least 0.9, where 1 is the maximum;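 note: hits raise reporter mRNA above DMSO so AC50 marks FXR activation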); conditions: HepG2 Attagene TRANS FXR-GAL4 reporter transcription
Procedure, shortened: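 HepG2 cells were transiently transfected with GAL4-UAS reporters driven by chimeric NR-Gal4 proteins and dosed for 24 h. Reporter mRNA was quantified by RT-PCR, fluorescent labelling, HpaI digestion and capillary electrophoresis, with gain of signal scored versus DMSO.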

Measured: AC50

Nuclear receptor subfamily 1 group I member 3 (Homo sapiens), sequence (Q14994 whole entry, looked up, the tested form may be a part): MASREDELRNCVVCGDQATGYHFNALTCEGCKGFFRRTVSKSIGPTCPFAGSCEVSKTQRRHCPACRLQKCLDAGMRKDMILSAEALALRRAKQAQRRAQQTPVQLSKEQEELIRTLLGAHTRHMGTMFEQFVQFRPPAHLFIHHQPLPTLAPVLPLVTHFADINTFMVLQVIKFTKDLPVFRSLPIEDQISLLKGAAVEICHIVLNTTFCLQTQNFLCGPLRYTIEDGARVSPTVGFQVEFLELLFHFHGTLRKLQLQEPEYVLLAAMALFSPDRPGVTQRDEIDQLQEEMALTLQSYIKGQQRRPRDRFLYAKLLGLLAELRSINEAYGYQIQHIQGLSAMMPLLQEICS
Oxysterols receptor LXR-alpha (Homo sapiens), sequence (Q13133 whole entry, looked up, the tested form may be a part): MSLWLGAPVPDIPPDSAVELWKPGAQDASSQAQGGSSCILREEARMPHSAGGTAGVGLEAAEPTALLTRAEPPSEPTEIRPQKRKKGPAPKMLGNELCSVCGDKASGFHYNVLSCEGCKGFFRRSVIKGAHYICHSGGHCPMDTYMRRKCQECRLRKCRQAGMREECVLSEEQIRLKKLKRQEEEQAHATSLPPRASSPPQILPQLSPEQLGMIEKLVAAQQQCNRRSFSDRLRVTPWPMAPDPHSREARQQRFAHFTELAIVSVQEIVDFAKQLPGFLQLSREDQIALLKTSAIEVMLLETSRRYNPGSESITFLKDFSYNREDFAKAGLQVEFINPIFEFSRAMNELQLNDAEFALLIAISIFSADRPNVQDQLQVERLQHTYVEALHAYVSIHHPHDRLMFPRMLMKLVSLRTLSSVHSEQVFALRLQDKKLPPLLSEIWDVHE
Estrogen receptor (Homo sapiens), sequence (P03372 whole entry, looked up, the tested form may be a part): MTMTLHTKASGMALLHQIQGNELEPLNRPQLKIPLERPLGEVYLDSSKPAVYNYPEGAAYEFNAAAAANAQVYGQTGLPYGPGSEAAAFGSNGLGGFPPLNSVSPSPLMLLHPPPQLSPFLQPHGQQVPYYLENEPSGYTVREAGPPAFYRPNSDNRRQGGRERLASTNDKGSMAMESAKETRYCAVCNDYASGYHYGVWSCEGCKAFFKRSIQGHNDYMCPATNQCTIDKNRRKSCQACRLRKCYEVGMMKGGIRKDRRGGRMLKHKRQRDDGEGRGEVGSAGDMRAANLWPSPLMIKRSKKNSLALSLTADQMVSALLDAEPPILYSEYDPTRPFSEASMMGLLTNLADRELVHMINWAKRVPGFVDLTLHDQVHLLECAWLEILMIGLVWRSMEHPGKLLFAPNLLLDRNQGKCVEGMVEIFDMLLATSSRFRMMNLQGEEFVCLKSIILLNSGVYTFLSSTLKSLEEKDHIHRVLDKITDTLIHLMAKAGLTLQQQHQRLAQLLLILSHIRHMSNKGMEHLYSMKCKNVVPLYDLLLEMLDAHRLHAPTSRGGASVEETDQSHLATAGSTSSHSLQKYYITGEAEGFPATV
Nuclear receptor subfamily 4 group A member 2 (Homo sapiens), sequence (P43354 whole entry, looked up): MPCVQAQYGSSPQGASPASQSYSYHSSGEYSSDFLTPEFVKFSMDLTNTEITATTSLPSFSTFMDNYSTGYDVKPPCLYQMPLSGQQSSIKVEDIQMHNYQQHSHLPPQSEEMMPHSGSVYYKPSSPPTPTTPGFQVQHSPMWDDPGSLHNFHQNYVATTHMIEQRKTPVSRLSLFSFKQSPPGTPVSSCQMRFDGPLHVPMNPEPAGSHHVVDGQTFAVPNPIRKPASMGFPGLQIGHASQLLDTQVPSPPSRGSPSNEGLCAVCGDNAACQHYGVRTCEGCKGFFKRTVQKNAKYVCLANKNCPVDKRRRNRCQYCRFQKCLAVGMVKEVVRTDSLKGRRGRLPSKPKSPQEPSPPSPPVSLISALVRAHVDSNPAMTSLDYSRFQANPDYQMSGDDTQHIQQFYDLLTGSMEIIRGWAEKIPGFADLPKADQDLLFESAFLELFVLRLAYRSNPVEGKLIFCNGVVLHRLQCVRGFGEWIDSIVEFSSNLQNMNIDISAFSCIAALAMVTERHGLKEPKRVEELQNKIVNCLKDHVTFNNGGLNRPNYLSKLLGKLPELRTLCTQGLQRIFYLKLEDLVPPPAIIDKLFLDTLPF
Steroid hormone receptor ERR1 (Homo sapiens), sequence (P11474 whole entry, looked up, the tested form may be a part): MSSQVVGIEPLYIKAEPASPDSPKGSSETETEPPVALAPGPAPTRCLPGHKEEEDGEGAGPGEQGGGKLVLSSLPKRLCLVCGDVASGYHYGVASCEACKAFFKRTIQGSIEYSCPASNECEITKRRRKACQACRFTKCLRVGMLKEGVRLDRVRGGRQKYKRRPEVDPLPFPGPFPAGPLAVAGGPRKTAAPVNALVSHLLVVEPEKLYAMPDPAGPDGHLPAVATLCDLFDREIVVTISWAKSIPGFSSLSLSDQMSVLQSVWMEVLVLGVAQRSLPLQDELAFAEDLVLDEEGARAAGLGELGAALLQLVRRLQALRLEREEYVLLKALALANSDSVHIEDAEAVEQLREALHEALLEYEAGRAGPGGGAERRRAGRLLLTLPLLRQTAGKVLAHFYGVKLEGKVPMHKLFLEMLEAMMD
Transcriptional activator Myb (Homo sapiens), sequence (P10242 whole entry, looked up): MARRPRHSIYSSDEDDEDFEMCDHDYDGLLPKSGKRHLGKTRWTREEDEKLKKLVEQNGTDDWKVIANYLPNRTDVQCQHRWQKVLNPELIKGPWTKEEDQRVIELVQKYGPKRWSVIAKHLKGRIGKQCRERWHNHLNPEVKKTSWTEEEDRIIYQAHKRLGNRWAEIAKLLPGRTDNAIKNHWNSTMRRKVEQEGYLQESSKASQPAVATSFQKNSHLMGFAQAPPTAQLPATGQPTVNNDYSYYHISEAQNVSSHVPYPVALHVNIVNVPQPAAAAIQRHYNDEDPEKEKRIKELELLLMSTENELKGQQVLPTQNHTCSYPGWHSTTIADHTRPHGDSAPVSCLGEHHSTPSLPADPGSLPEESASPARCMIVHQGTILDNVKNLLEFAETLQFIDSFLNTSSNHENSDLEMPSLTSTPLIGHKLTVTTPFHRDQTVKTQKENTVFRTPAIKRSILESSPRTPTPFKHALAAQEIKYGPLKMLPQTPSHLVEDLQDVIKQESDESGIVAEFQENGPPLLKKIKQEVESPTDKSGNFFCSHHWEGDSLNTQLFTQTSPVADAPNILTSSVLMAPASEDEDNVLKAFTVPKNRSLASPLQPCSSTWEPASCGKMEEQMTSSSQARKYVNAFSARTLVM
Hepatocyte nuclear factor 4-alpha (Homo sapiens), sequence (P41235 whole entry, looked up, the tested form may be a part): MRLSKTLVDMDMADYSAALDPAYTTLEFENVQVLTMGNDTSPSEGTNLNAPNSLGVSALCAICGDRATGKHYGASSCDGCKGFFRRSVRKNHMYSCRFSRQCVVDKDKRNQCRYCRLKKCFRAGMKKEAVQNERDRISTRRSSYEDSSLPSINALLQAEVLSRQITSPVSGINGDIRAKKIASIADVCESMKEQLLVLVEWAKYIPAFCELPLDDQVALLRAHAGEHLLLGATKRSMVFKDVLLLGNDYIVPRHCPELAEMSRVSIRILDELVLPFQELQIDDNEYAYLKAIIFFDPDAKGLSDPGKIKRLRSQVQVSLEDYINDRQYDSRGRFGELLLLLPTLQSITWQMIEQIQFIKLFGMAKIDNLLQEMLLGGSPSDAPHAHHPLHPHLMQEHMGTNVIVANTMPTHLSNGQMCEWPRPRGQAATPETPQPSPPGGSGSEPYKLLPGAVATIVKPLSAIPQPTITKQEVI
Oxysterols receptor LXR-beta (Homo sapiens), sequence (P55055 whole entry, looked up, the tested form may be a part): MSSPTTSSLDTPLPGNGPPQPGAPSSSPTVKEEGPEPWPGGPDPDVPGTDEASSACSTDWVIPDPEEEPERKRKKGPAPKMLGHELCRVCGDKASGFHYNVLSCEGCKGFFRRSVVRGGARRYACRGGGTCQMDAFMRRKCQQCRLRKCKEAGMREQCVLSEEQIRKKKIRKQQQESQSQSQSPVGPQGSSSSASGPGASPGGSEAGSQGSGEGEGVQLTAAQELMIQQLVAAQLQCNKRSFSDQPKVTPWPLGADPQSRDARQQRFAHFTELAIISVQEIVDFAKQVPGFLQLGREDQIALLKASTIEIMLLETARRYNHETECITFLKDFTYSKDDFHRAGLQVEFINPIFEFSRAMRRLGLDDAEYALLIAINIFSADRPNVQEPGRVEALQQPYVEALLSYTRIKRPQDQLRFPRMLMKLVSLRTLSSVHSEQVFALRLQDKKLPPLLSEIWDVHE
X-box-binding protein 1 (Homo sapiens), sequence (P17861 whole entry, looked up): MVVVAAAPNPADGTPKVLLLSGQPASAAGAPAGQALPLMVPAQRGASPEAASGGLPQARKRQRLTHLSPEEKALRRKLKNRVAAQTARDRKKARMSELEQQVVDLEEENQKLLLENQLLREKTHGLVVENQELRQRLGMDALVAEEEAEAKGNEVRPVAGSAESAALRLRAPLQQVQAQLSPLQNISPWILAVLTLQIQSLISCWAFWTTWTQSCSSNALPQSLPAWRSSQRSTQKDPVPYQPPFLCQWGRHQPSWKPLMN
Estrogen-related receptor gamma (Homo sapiens), sequence (P62508 whole entry, looked up, the tested form may be a part): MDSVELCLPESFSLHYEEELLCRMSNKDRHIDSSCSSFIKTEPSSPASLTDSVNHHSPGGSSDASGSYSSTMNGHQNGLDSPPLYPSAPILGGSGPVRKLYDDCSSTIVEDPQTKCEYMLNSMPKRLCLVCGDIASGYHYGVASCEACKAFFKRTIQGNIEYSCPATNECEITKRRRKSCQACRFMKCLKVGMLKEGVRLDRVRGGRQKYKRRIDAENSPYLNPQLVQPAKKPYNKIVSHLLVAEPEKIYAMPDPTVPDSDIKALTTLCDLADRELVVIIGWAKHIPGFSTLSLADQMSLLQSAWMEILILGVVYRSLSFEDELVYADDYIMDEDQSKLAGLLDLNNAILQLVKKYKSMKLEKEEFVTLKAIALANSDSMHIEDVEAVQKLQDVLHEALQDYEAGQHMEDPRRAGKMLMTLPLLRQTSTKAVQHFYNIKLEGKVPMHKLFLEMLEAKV

C=C(C)C(=O)OCCC(C)OC(=O)C(=C)C (stereo unspecified)
not listed: [13] | [14] | [15] | [16] | [17] | [18] | [19] | [20]
inactive: all other assays above

CCC(C)(C)C1CCC(=O)CC1
active: [5] 28.2 µM
not listed: [9] | [10] | [11] | [16] | [17] | [18] | [19] | [20]
inactive: all other assays above

CC(O)CNCC(C)O (stereo unspecified)
inactive: [1] | [2] | [3] | [4] | [16] | [7] | [17] | [10] | [11] | [12]

NNC(=O)OCc1ccccc1
not listed: [9] | [13] | [14] | [16] | [19] | [20]
inactive: all other assays above

OC[C@@H](O)[C@H](O)[C@@H](O)[C@@H](O)CO
active: [5] 13.8 µM
not listed: [9] | [13] | [14] | [15] | [16] | [17] | [18] | [20]
inactive: all other assays above

CC(C)OB(OC(C)C)OC(C)C
not listed: [5] | [6] | [11] | [15] | [19]
inactive: all other assays above

CCCCCC#CC(=O)OC
inactive: [1] | [2] | [3] | [4] | [16] | [5] | [7] | [19] | [15] | [11] | [12]

CCCCN(CCCC)CCCCCCN(CCCC)CCCC
inactive: [1] | [2] | [3] | [4] | [16] | [7] | [19] | [14] | [11] | [12]

Nc1cc([N+](=O)[O-])ccc1C(=O)O
not listed: [5] | [6] | [9] | [11] | [13] | [15] | [17] | [20]
inactive: all other assays above

C=CCCCCCCCCC(=O)OCC
active: [3] 0.332 µM
not listed: [8] | [9] | [10] | [13] | [14] | [15] | [16] | [20]
inactive: all other assays above

NCCN1CCNCC1
inactive: [1] | [2] | [3] | [4] | [16] | [5] | [7] | [14] | [15] | [18] | [12]
